High-throughput results: PubChem BioAssay, several laboratories
CRFBP-R2 agonist – CRF-BP/CRF-R2 complex agonism. 350,000 tested, 0.46% active. HEK293 CRF-R2/CRF-BP, calcium dye fluorescence (FLIPR); percent of saturating CRF peptide response. activation, % at 13.2 µM. AID 588473;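 active means activation of at least 50%, plus an integration ratio under a set limit after plate pattern correction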;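 further: plate controls were neutral control wells without compound for no effect and CRF at EC100 for full effect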
CRFR2-BP antag – antagonists of CRF-binding protein/CRF-R2 receptor complex. HEK293 CRF-R2/CRF-BP, CRF-induced calcium fluorescence. inhibition, % at 11.8 µM. 350,000 tested, 0.59% active;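 active means inhibition of the ligand-induced calcium signal above about 50% at the single tested concentration, limit read from the data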
GRIN3A LBD mod – modulates the human NR3A ligand-binding domain; NR3A LBD differential scanning fluorimetry, Tm shift; 0% = protein alone, 100% = glycine-bound protein; Tm shift relative to glycine control, % at 25 µM; 340,000 tested, 2.5% active; AID 1259313;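 active means melting temperature shift of at least 10% of the positive control shift, at one fixed dose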
TMEM16A inh – mouse TMEM16A channel inhibition, primary screen. normalized B-score (activity score, 25-100; higher = stronger inhibition) at 10 µM. 310,000 tested, 1.2% active. Q8BHY3. HEK293 TMEM16A/YFP iodide influx fluorescence, ionomycin;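 active means ratio plate-corrected score three or more library SD toward inhibition, starting fluorescence score within five deviations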;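 further: score derived from kinetic fluorescence span divided by baseline fluorescence per well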
Target sequence (Q8BHY3 whole entry, looked up): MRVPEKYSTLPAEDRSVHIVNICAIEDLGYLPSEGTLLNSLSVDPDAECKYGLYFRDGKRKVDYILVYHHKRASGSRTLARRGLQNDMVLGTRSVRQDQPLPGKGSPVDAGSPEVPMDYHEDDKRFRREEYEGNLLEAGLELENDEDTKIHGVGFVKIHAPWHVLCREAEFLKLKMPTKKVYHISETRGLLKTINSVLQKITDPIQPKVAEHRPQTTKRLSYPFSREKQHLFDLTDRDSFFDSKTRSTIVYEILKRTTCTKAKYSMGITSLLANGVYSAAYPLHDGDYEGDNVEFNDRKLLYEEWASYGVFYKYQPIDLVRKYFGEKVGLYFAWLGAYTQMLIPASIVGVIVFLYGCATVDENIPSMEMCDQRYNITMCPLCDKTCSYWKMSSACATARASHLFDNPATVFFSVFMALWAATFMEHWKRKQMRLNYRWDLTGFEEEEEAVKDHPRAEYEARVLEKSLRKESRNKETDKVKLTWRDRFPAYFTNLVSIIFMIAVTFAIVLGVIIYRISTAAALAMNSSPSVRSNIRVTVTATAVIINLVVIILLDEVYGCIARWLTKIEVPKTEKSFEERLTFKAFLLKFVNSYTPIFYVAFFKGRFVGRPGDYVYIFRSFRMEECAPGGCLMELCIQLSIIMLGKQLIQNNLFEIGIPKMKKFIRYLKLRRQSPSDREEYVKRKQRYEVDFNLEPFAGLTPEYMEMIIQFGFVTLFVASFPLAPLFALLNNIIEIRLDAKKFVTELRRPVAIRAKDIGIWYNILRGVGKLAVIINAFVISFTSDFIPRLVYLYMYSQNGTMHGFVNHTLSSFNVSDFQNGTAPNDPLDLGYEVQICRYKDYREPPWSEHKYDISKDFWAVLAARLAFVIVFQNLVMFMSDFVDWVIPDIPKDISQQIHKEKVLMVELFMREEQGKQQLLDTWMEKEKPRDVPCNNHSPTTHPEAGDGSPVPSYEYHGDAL
ANO1 activ – activators or potentiators of mouse TMEM16A chloride channel | Q8BHY3 | HEK293 TMEM16A/YFP-H148Q/I152L, iodide quench fluorescence; stronger effect = lower value | B-score at 10 µM | 340,000 tested, 0.3% active | AID 623877;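 active means fluorescence-ratio B-score plate-corrected deviation score at least 3 library SD below zero, with starting fluorescence score within 5 deviations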;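 further: channel opened by trigger with iodide after compound preincubation; score built on the fluorescence ratio of max minus min over baseline; more negative score means more quench and so TMEM16A activation or potentiation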
MPTP inh – inhibitors of mitochondrial permeability transition pore. isolated mouse mitochondria, Ca2+ swelling absorbance, 30 min. 360,000 tested, 1.4% active. inhibition, % at 10 µM;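 active means inhibition of 50% or more, scaled per plate between neutral and stimulator controls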;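 further: 0% = DMSO wells given calcium and 100% = 1 mM EGTA wells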
Rh123 counter – membrane potential counter-screen of mitochondrial pore inhibitors | shares compounds with MPTP inh | isolated mitochondria, Rhodamine 123 fluorescence | inhibition, % at 10 µM | 5,000 tested, 78% active; in the data active means inhibition above about 22%;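 further: 0% = DMSO vehicle and 100% = positive control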
MPTP swell DR – MPTP inhibition, dose response swelling confirmation; shares compounds with MPTP inh; isolated mitochondria swelling, absorbance; IC50, µM; 780 tested, 58% active; AID 651561; in the data active means IC50 below about 20 µM
MPTP counter DR – active in counter-screen for permeability transition pore inhibitors | shares compounds with MPTP inh | isolated mitochondria counterscreen, fluorescence read-out | IC50, µM | 780 tested, 49% active | AID 651564; in the data active means IC50 below about 80 µM
* = called active by the depositor; i = inactive; nt = not tested or not shown; + = active, no number. Only some compounds are listed: those with a hit (about 5.1% of all), similar ones and a draw of the others.

SMILES	CRFBP-R2 agonist	CRFR2-BP antag	GRIN3A LBD mod	TMEM16A inh	ANO1 activ	MPTP inh	Rh123 counter	others
O=C(/C=C/c1ccccc1)NC(NC(=S)Nc1ccc(Cl)cc1Cl)C(Cl)(Cl)Cl (stereo unspecified)	-1.6	-17.9	20.1*	i	i	102.4*	63.4*
Cc1ccc(Cl)cc1-c1cc(C(=O)Nc2ccc(F)cc2)[nH]n1	nt	nt	nt	nt	nt	64.2*	96.2*
O=C(Nc1cc(Sc2ccccn2)cc([N+](=O)[O-])c1)c1cccc(F)c1	-5.9	-10.0	4.5	i	i	96.8*	69.6*
O=C(Nc1cccc(Cl)c1)Nc1nnc(CC2=CCCCC2)s1	-1.2	-17.7	29.5*	i	i	88.6*	43.6*
Cc1ccc(OCC(=O)N2N=C(C(F)(F)F)CC2(O)C(C)(C)C)cc1C (stereo unspecified)	0.1	-6.0	-0.1	100*	i	78.9*	65.0*
O=C(Nc1ccc(C(O)(C(F)(F)F)C(F)(F)F)cc1)c1ccc(Cl)c([N+](=O)[O-])c1	-0.8	-4.3	12.6*	100*	i	82.6*	67.1*
Cc1nc2ccc(F)cc2cc1C(=O)Nc1ccc(Cl)c(Cl)c1	2.0	6.8	-2.7	i	i	93.4*	82.3*
CCOc1ccc(CN(C)Cc2cc(=O)oc3c(C)c(C)ccc23)cc1OC	-1.0	4.0	0.1	nt	i	51.5*	85.4*
O=C(NC1CCSC1=O)c1ccc(Oc2ccc(F)cc2)nc1 (stereo unspecified)	-2.0	-2.1	-0.2	i	i	-3.0	nt
Cc1ccc(NCSc2ccc(Cl)cc2)cc1	-4.8	25.8	-14.4	nt	i	1.1	nt
Cn1cc(CN2CCN(c3ccccc3)CC2)c2ccccc21	-1.4	-25.0	2.3	i	i	60.9*	-10.2	MPTP swell DR=i;MPTP counter DR=>80
CC1(C)OC(=O)C=C[C@]2(C)[C@H]3CC[C@@]4(C)[C@H](C(=O)O)OC(=O)[C@H]5O[C@]54[C@]3(C)C(=O)C[C@@H]12	2.7	3.1	2.6	nt	i	-1.2	nt
Oc1ccc(Cl)cc1Cc1cc(Cl)ccc1O	-0.9	24.9	17.2*	100*	i	86.4*	86.5*
O=C(Nc1ccncc1)Nc1ccc(F)c(Cl)c1	0.9	-16.4	7.9	i	i	91.8*	107.2*
Cc1ccc(NC(=O)C2CCN(S(=O)(=O)c3ccc4c(c3)NC(=O)C(C)S4)CC2)c(C)c1 (stereo unspecified)	1.2	5.6	-2.6	i	i	0.5	nt
O=C(CSc1ccccc1)NCC1(N2CCCCC2)CCCCC1	0.2	-4.7	-0.9	i	i	-1.1	nt
Cc1ccc(S(=O)(=O)N2CCC(C(=O)OCC(=O)N(Cc3ccccc3)C(C)C)CC2)cc1C	0.1	6.7	nt	nt	nt	1.4	nt
COCCNc1ncnc2c1ncn2[C@H]1CN(Cc2ccncc2)C[C@@H](CO)O1	nt	nt	nt	nt	nt	-1.3	nt
Cc1ccnc(NS(=O)(=O)c2cc(-c3cc(C)no3)ccc2C(C)C)c1	2.1	-3.1	0.4	i	i	0.3	nt
COC(=O)c1ccc(NC(=O)N2CCCC(C(=O)c3ccccc3OC)C2)cc1 (stereo unspecified)	-1.1	3.4	6.1	i	i	69.6*	75.4*
COc1ccc(-c2nc(NC(C)=O)sc2-c2ccccc2)cc1	-0.2	7.0	-12.2	i	i	81.8*	-1.7	MPTP swell DR=i;MPTP counter DR=>80
Cc1cc(Cl)ccc1Oc1ccccc1C(=O)CC#N	0.2	13.9	-1.8	i	i	66.2*	74.7*
O=C(Nc1ccccc1)Nc1nnc(SCc2ccc(Cl)cc2)s1	-2.8	10.7	34.6*	i	i	85.5*	33.5*
COc1ccc(C(=O)Cn2c(NCCCO)nc3ccccc32)cc1	0.0	7.8	nt	nt	nt	-0.6	nt
Cc1ccc(S(=O)(=O)c2ncccc2[N+](=O)[O-])cc1	-2.6	2.0	-6.6	i	i	-0.6	nt
SMILES	CRFBP-R2 agonist	CRFR2-BP antag	GRIN3A LBD mod	TMEM16A inh	ANO1 activ	MPTP inh	Rh123 counter	others
CCCCc1c(C)c(C#N)c2[nH]c3ccccc3n2c1=O	9.9	1.7	1.3	i	i	83.2*	96.5*
O=C(Cc1ccc2c(c1)OCCO2)c1c(O)cc(O)cc1O	0.5	27.3	2.9	i	i	5.5	nt
Cc1ccccc1Nc1scc(-c2ccc(Cl)cc2)[n+]1-c1ccccc1C	1.2	36.6	-2.8	nt	i	3.6	nt
COc1ccc(NC(=O)C23CC4CC(C2)CC(c2ccc(C)cc2)(C4)C3)cc1	4.4	-68.8	-15.9	i	i	60.0*	20.7*
C1CC(=NN=C2CCSCC2)CCS1	-0.5	-5.1	0.2	nt	i	0.9	nt
O=C1c2cc(Cl)ccc2-c2c(O)cc(Cl)cc21	30.3	-4.3	13.7*	nt	i	98.7*	77.8*
COc1ccc(C(C)(O)c2nc(-c3ccc(Cl)cc3)cs2)cc1 (stereo unspecified)	nt	nt	nt	nt	nt	1.5	nt
CCOC(=O)CCCCCC(=O)Nc1ccc2c(c1)C(=O)N([C@@H](C)CO)C[C@H](C)[C@H](CN(C)C(=O)c1ccccc1)OCCCC[C@H](C)O2	0.3	1.0	nt	nt	nt	-0.6	nt
CCN1/C(=C/c2ccc3cc(C)ccc3[n+]2CC)Sc2cc(C)ccc21	131.4*	-183.8	-0.4	nt	i	98.3*	103.1*
CC1CCCC(NC(=S)Nc2ccc(SC(F)F)cc2)C1C (stereo unspecified)	12.1	15.4	5.6	i	i	103.1*	97.2*
CCOC(=O)c1c(NC(=O)CSc2nnc(-c3cccnc3)o2)sc(C(C)=O)c1C	4.2	3.7	-0.4	i	i	74.9*	6.8	MPTP swell DR=i;MPTP counter DR=12.8*
COc1ccc(CNc2cc(C)nc3ncnn23)c(OC)c1	-2.1	24.5	-9.4	i	i	75.2*	33.5*
CNCCC=C1c2ccccc2CCc2ccccc21	0.5	-9.6	0.0	i	i	86.0*	-8.7	MPTP swell DR=6*;MPTP counter DR=>80
CCN1CCN(c2ccc(NC(=O)CCc3c(C)nc4c(-c5ccccc5)c(C)nn4c3C)cc2)CC1	1.1	-3.7	-0.6	i	i	53.9*	-24.6	MPTP swell DR=14.9*;MPTP counter DR=>80
Cc1ccccc1C(=O)N1CCC(C(=O)Nc2ccc(S(=O)(=O)N3CCCCC3)cc2)CC1	-0.2	-1.1	1.6	i	i	-0.7	nt
COC(=O)NC(NC(=S)Nc1cccc(C)c1)C(Cl)(Cl)Cl (stereo unspecified)	-0.4	-4.8	-16.4	i	i	0.7	nt
